Results published in article PMC4336329 (PLoS ONE, 2015).
Among all 310,000 compounds or so, about 14,000 (4.5%) showed an effect of 50% or more. Effects have a minus sign here. The entries come from a sample that favours strong results as a whole.

molecular target: human ether-à-go-go-related gene (hERG) potassium channel (human, UniProt Q12809); assay: primary screen, population patch clamp on CHO cells stably expressing hERG; higher = less effect of the substance
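Also: peak tail current of the secondary pulse compared with the same well before compound.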

Chain of human ether-à-go-go-related gene (hERG) potassium channel (Q12809 whole entry, looked up): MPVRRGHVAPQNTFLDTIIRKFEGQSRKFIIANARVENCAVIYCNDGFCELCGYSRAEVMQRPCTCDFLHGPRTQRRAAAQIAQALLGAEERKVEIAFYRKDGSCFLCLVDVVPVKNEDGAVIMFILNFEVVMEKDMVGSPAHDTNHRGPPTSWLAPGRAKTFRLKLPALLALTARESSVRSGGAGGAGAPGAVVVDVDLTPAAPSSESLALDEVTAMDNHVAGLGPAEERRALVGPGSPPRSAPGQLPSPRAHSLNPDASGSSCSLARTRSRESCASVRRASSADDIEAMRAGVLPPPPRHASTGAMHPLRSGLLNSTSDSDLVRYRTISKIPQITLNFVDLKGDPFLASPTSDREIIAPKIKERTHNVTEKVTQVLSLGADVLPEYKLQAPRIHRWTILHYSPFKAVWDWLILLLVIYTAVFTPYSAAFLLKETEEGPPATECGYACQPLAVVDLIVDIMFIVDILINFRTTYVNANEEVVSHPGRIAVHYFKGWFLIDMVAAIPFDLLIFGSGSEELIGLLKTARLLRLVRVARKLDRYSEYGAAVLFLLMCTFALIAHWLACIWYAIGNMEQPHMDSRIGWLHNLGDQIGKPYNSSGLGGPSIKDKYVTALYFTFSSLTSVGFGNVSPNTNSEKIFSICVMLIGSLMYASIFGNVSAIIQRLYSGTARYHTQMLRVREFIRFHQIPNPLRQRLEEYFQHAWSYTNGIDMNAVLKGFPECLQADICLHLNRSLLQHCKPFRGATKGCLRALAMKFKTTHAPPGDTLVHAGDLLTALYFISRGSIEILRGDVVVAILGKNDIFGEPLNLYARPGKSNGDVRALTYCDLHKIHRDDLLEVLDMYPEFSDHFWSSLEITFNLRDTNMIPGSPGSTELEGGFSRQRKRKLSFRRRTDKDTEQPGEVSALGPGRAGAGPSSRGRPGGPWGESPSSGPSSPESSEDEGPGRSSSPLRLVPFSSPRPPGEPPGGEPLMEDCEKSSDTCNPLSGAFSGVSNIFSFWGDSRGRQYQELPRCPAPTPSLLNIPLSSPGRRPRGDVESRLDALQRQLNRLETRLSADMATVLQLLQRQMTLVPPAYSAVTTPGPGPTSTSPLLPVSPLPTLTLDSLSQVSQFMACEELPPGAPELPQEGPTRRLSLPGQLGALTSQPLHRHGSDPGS

Row | SMILES | hERG current change (%, negative = inhibition) at 10uM [%]
1 | Cc1[nH]c(=O)[nH]c(=O)c1S(=O)(=O)N1CCOCC1 | 3.26
2 | CC(C)(C)c1cc(Cl)ccc1OCCOCCN1CCCC1.O=C(O)C(=O)O | -45.8
3 | Cc1sc(NC(=O)C2=COCCO2)nc1-c1ccc(F)cc1 | 15.5
4 | COc1ccccc1Nc1nnc(SCc2nnc(-c3cc(OC)c(OC)c(OC)c3)o2)s1 | -21.7
5 | COc1ccccc1/C=C/C(=O)OCC(=O)c1cc(C)n(C)c1C | -0.348
6 | CC(=O)N1CCN(c2cc(N3CCCC3)c(F)cc2[N+](=O)[O-])CC1 | 5.05
7 | CC1(C)CC2(CCO1)OC(=O)CC2C(=O)Nc1ccccc1Cl (stereo not drawn) | 1.54
8 | Br.COc1ncnc2c1N=C1CC(C)(C)CC(N)=C1S2 | -10.4
9 | CC(C)c1ccc(S(=O)(=O)N(C)C2(C)CCS(=O)(=O)C2)cc1 (stereo not drawn) | -46.9
10 | Cc1ccc(S(=O)(=O)N(Cc2cccc(C(F)(F)F)c2)C(=O)N2CCN(C)CC2)cc1 | 10.3
11 | CC1(C)C(CO)=CC(=O)C2=C1SCC(=O)N2 | -16.3
12 | CN(C)C(=O)/C(=C/c1cn(-c2ccccc2)nc1-c1cccc([N+](=O)[O-])c1)NC(=O)c1ccccc1 | -29.1
13 | Cc1ccc(S(=O)(=O)Nc2ccc3c(c2)nc(CN2CCCC2)n3C)cc1 | -46.5
14 | Cc1sc2ncnc(N3CCC(C(=O)NNC(=O)COc4ccc(Br)cc4)CC3)c2c1C | -68.5
15 | Cc1ccc(N2CCN(C(=O)NC3CCCCC3)CC2C)cc1 (stereo not drawn) | 4.09
16 | CCOc1ccc(Oc2ccc(S(=O)(=O)N3CCOCC3)cc2NC(=O)C2=COCCO2)cc1 | -41.9
17 | O=C(CN1C(=O)c2cccnc2Oc2ccc(Cl)cc21)NC1CCCCC1 | -13.1
18 | CC1CCN(CCCCOc2ccc([N+](=O)[O-])cc2)CC1 | -74.7
19 | CCCn1c(CN2CCN(C(=O)c3ccco3)CC2)nc2c1c(=O)n(C)c(=O)n2C | -10.3
20 | O=C(O)CCn1c(-c2ccccc2)cc2c1CCCC2=O | 14.1
21 | NC(=O)C1CCN(CC(=O)Nc2nccs2)CC1 | 10.9

Row | SMILES | hERG current change (%, negative = inhibition) at 10uM [%]
22 | CCOC(=O)C1(CCOc2ccccc2)CCN(S(=O)(=O)N(C)C)CC1 | -1.79
23 | CCOC(=O)N1CCN(C(=O)CCc2c(C)nc3nc(C)nn3c2C)CC1 | -22
24 | Cc1ccc(CNc2nc(C)c(C(=O)N(C)C)s2)cc1 | 4.98
25 | O=c1c2ccccc2nc(-c2ccccc2)n1Cc1ccco1 | -30.5
26 | Cc1ccc(OCC(=O)N2CCC(N3CCCCCC3)CC2)cc1 | -28.3
27 | Cn1c(CN2CCCCC2)nc2cc(NS(=O)(=O)c3ccc(Cl)cc3)ccc21 | -62.5
28 | Cc1ccc(C(CC(=O)N2CCCCC2)c2ccccc2)c(O)c1C (stereo not drawn) | -22.1
29 | N=c1c2ccccc2nc2n1CCCCCCCCCCC2 | -62
30 | CC(=O)N1CCN(c2ccc(NC(=O)c3cccc(Cl)c3Cl)cc2)CC1 | -8.8
31 | CCCc1ccc2oc(C(=O)N(C)Cc3nccs3)c(C)c2c1 | -48.3
32 | CCc1nnc(NC(=O)c2c(-c3ccccc3)noc2C)s1 | 10.2
33 | CN(C)c1ccc(C2Nc3ccccc3C(=O)N2NS(C)(=O)=O)cc1 (stereo not drawn) | 14.2
34 | COc1ccc(-c2csc3ncnc(NCCCO)c23)cc1 | -13.3
35 | Cc1cc(C(=O)OCn2nnc3ccccc3c2=O)c(C)o1 | -6.92
36 | O=S(=O)(Nc1cccc(-c2ccc(N3CCOCC3)nn2)c1)c1cc(Cl)ccc1Cl | -26.8
37 | CCOC(=O)C1(Cc2ccccc2)CCCN(CCO)C1 (stereo not drawn) | 6.18
38 | COc1ccc2c(c1)O[C@@]1(CCCC[C@@H]1C)CC2=O | -1.09
39 | COc1ccc(-n2c(C)c(C)c3c(NCCCN(C)C)ncnc32)cc1 | -53.1
40 | COc1ccc(C(=O)C[n+]2cccc(C)c2)cc1.[Br-] | 13
41 | O=C(Nc1ccc(SC(F)F)cc1)c1ccc2nccnc2c1 | -17.1
42 | Cc1cccc(OCCCC(=O)Nc2ccc(N(C)C)cc2)c1 | -5.54

Row | SMILES | hERG current change (%, negative = inhibition) at 10uM [%]
43 | O=C(O)c1ccc(/C=C/c2nc3sc4c(c3c(=O)[nH]2)CCC4)cc1 | 14.2
44 | Cc1onc(-c2ccccc2)c1C(=O)NNC(=S)NC(=O)/C=C/c1ccccc1 | 16.2
45 | O=C(c1ccco1)N1CCN(C(=O)c2cc(-c3ccc(F)cc3)no2)CC1 | -65.1
46 | CC(C)C(=O)N1CCN(c2ccccc2NC(=O)c2cc([N+](=O)[O-])ccc2N2CCOCC2)CC1 | -67.2
47 | O=C1CCc2cc(S(=O)(=O)N3CCN(Cc4ccc5c(c4)OCO5)CC3)ccc2N1 | -70.1
48 | CS(=O)(=O)Nc1ccc(C2=NN(S(C)(=O)=O)C(c3ccccc3)C2)cc1 (stereo not drawn) | -73.6
49 | c1ccc(COc2cncc(-c3cccnc3)c2)cc1 | -17.8
50 | CC(=O)Nc1ccc(NC(=O)CSc2nccn2Cc2ccc(Cl)cc2)cc1 | -9.56
51 | COc1cccc(/C=N/NC(=O)COc2cccc3cccnc23)c1O | 0.232
52 | CCCn1c(SCN2C(=O)c3ccccc3C2=O)nc2cc(Cl)ccc2c1=O | 16.5
53 | CCc1nc(SCc2cccnc2)c2c(=O)n(C)c(=O)n(C)c2n1 | -10.7
54 | O=C(Cn1nc(C(=O)O)c2ccccc2c1=O)NCC1CCCO1 (stereo not drawn) | 20
55 | N=c1c(C(=O)NCCN2CCOCC2)cc2c(=O)n3ccccc3nc2n1CCCN1CCOCC1 | -4.43
56 | O=C(Nc1ccccc1C(=O)O)c1ccccc1 | 8.69
57 | CCCCN(C)C(=O)c1nc2ccccn2c1CN1CCSCC1 | 6.32
58 | O=C(O)C(Cc1ccc(Cl)cc1)NS(=O)(=O)c1ccc(Cl)cc1 (stereo not drawn) | 27.1
59 | O=C(NC1CCCCCCC1)c1ccccc1O | -6.11
60 | O=C1CSC(c2cn(-c3ccccc3)nc2-c2cccs2)N1Cc1ccccc1 (stereo not drawn) | -1.38
61 | Cc1ccc(Nc2cc(C)nc3ccccc23)c(C)c1 | -42.8
62 | O=C(NC1CCN(C(=S)Nc2ccc(Cl)cc2)CC1)c1ccco1 | -72.8
63 | CC(C)C(C(=O)Nc1sc2c(c1C#N)CCCCC2)N1C(=O)c2ccccc2C1=O (stereo not drawn) | 4.7

Row | SMILES | hERG current change (%, negative = inhibition) at 10uM [%]
64 | COCCNC(=S)N1CCN(C(c2ccccc2)c2ccccc2)CC1 | -10.1
65 | Cc1ccccc1NC(=O)COC(=O)c1cccc(S(=O)(=O)N2CCCCC2)c1 | -6.55
66 | O=C(NCCc1ccc(C(F)(F)F)cc1)C1CC(=O)N(c2ccc3c(c2)OCCO3)C1 (stereo not drawn) | -2.97
67 | CCOc1c(CNCCCSc2nc(C)cc(C)n2)cccc1OC.Cl | -11.1
68 | Cc1c(C(=O)NCCc2ccccc2)oc2ccc(S(=O)(=O)N3CCOCC3)cc12 | -19.1
69 | COc1ccc(C[C@H]2CN3C(=NC[C@H]3C)N2CCNC(=O)c2ccc(C)c(Br)c2)cc1 | -72
70 | COC(=O)/C=C1/SC(=NC(=O)c2ccc(Cl)cc2)NC1=O | 26.7
71 | CC1CCN(S(=O)(=O)c2ccc3ncn(CC(=O)N4CCN(C)CC4)c(=O)c3c2)CC1 | -16.3
72 | CCOc1ccc(-n2c(-c3ccccc3)c[n+]3c2CCCCC3)cc1.[Br-] | -67
73 | Fc1ccc(OCCOCCN2CCNCC2)cc1.O=C(O)C(=O)O | 6.98
74 | COc1ccc(-c2cnnn2-c2ccc([N+](=O)[O-])cc2)cc1 | -64.6
75 | COC(=O)c1[nH]c2cccc(C)c2c1NC(=O)CN1CCN(C(=O)c2ccco2)CC1 | -16.9
76 | O=C(COc1ccccc1)N(Cc1nnc(-c2ccccc2Cl)o1)C1CC1 | -15
77 | COc1cccc(C(=O)C2CCCN(CC3=Cc4cc(OC)ccc4OC3)C2)c1 (stereo not drawn) | -56.6
78 | COC(=O)c1nc2nc(C)cc(=O)n2[nH]1 | 20.2
79 | CCN(CC(=O)NCc1ccc(F)cc1)C(=O)Cc1c(F)cccc1Cl | -37.6
80 | O=C1c2ccccc2NC2(CCCC2)N1N=C1CCCC1 | -12.2
81 | Cc1cc(C)cc(NC(=O)CN2CCN(C(=O)C3CCCO3)CC2)c1 (stereo not drawn) | 7.51
82 | COc1ccc(NC(=O)c2ccccc2NC(=O)c2ccco2)c(OC)c1 | -73.4
83 | Br.CCN1C2=NCCCN2c2cc(C)c(C)cc21 | -23.2
84 | CCC(=O)NC(=S)N1CCN(c2ccc([N+](=O)[O-])cc2Cl)CC1 | -26.4
